Mcl1-Bid inh: Mcl-1/Bid interaction inhibition; Q07820; TR-FRET Mcl-1/Bid-Dy647 peptide binding, 1536-well; inhibition, % at 21.7 µM; actives 0.97% (n = 220,000);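 active = compounds that cut the binding signal by more than half at the single screening dose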;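 note: His-tagged Mcl-1 with europium anti-His antibody binding Bid BH3 peptide; 0% = Mcl-1 plus peptide wells and 100% = peptide-only wells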
Mcl-1 Bim block: inhibitors of Bim-Mcl-1 interaction, human; Q07820; Bead-based flow cytometry, Bim peptide-Mcl-1 binding; inhibition, % at 10 µM; actives 0.1% (n = 190,000); AID 1009; in the data active = inhibition above about 40%;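 note: 0% = no compound tracer wells and 100% = peptide blocker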
p47phox inh: blocks human p47phox regulatory protein of NADPH oxidases | P14598 | p47phox/p22phox peptide binding, fluorescence polarization, 2 h | inhibition, % at 24.7 µM | actives 0.53% (n = 220,000) | AID 1274;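 note: 0% = p47phox with labelled peptide and 100% = labelled peptide alone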
Target sequence (P14598 whole entry, looked up): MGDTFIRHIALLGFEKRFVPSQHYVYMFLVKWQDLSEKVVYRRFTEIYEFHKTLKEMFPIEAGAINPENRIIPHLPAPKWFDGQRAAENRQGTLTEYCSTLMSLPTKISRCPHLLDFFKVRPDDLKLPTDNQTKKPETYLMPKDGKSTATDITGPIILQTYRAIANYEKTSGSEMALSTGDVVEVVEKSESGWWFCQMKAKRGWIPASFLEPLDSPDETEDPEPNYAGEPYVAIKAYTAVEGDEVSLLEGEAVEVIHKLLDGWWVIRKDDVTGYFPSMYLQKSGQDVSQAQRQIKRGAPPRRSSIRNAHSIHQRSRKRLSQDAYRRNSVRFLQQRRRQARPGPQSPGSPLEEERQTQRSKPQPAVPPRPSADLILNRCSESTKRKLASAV
Mcl1-Noxa inh: disrupts binding of human Mcl-1 to Noxa peptide | Q07820 | TR-FRET Mcl-1/Noxa peptide binding, 2 h | inhibition, % at 21.7 µM | actives 1.5% (n = 220,000) | AID 1022;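 active = compounds that cut the protein-peptide binding signal by more than 50% relative to plate controls in a single-dose test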;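 note: His-tagged Mcl-1 with rhodamine Noxa BH3 peptide and terbium anti-His antibody; 0% = Mcl-1 plus Noxa peptide wells and 100% = peptide-only wells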
eIF4E-4G inh: eIF4E/eIF4G interaction inhibition in translation initiation | inhibition, % at 21.7 µM | actives 0.37% (n = 220,000) | TR-FRET eIF4E-eIF4GI(517-606) binding, 2 h | P63073+Q04637 | AID 782;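 note: 0% = full FRET control wells and 100% = background wells lacking eIF4GI fragment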
14-3-3 Bad PPI: disrupts binding of bovine 14-3-3 zeta to phospho-Bad peptide; P63103; TR-FRET 14-3-3zeta/Dy647-pBad peptide displacement, 1 h; inhibition, % at 21.7 µM; actives 0.71% (n = 220,000); AID 781;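 active = inhibition above about 70%, limit read from the data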;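 note: 0% = full 14-3-3 plus peptide FRET controls and 100% = background without 14-3-3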
Numbers without * were called inactive; [ ] = another dose, or the depositor's remark. Shown are actives, neighbours in structure and some others; about 3.4% of the full set was active somewhere.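 Rule for the calls, unless noted: active = inhibition above about 30% (limit read from the data); inactive = the rest.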

CCOC(=O)N1CCN(c2c(NCCCN(CC)c3cccc(C)c3)c(=O)c2=O)CC1 was read as Mcl1-Bid inh -103.7, Mcl-1 Bim block -1.0, p47phox inh -9.7, Mcl1-Noxa inh 24.8, eIF4E-4G inh -2.8 and 14-3-3 Bad PPI -14.2.
CC12CC3CC(C)(C1)CC(CN1CCOCC1)(C3)C2 was read as Mcl1-Bid inh 1.0, Mcl-1 Bim block -1.0, p47phox inh 38.9*, Mcl1-Noxa inh 10.1, eIF4E-4G inh 9.2 and 14-3-3 Bad PPI 6.8.
For O=C(Nc1ccccc1)C1=C[C@H](c2ccc3c(c2)OCO3)C[C@H](OCc2ccc(CO)cc2)O1 the results were Mcl1-Bid inh -0.8, Mcl-1 Bim block -1.0, p47phox inh -39.0, Mcl1-Noxa inh 5.3, eIF4E-4G inh 0.8 and 14-3-3 Bad PPI 1.9.
`CN1CCN(C2=CC(=O)OC23CCCCC3)CC1` gave Mcl1-Bid inh -2.6, Mcl-1 Bim block 0.0, p47phox inh -2.5, Mcl1-Noxa inh 13.8, eIF4E-4G inh 84.1* and 14-3-3 Bad PPI -7.3.
COc1ccc(OC)c(CC(NC(C)=O)C(=O)NC2CCN(c3cc(C)nc4ncnn34)CC2)c1 (stereo not given) was read as Mcl1-Bid inh -30.5, Mcl-1 Bim block 1.0, p47phox inh -12.4, Mcl1-Noxa inh 7.2, eIF4E-4G inh 3.3 and 14-3-3 Bad PPI -11.1.
`COC(=O)c1cccc(Cn2nnc3ccccc3c2=O)c1` gave Mcl1-Bid inh -6.3, Mcl-1 Bim block -1.0, p47phox inh 114.0*, Mcl1-Noxa inh 2.6, eIF4E-4G inh 2.5 and 14-3-3 Bad PPI 14.4.
For CC1(c2nnc(-c3ccccc3)o2)CC(c2ccncc2)=NO1 (stereo not given) the results were Mcl1-Bid inh -37.1, p47phox inh 2.9, Mcl1-Noxa inh -2.2, eIF4E-4G inh 97.2* and 14-3-3 Bad PPI 52.6.
Screening O=C(COc1cccc2cccnc12)N/N=C/c1ccccc1O returned Mcl1-Bid inh -8.4, p47phox inh -6.4, Mcl1-Noxa inh -3.1, eIF4E-4G inh -5.2 and 14-3-3 Bad PPI 7.9.
`Cc1cc2cc3c(cc2nc1SCC(=O)OC(C)C)OCCO3` gave Mcl1-Bid inh 4.1, Mcl-1 Bim block -1.0, p47phox inh -4.0, Mcl1-Noxa inh -1.5, eIF4E-4G inh 5.7 and 14-3-3 Bad PPI 90.7*[fluorescence artefact?].
For O=C(O)CCC(=O)N1CCOc2ccc(Cl)cc21 the results were Mcl1-Bid inh -19.0, Mcl-1 Bim block 5.0, p47phox inh 36.8*, Mcl1-Noxa inh 11.3, eIF4E-4G inh 1.3 and 14-3-3 Bad PPI -0.6.
Screening CNc1nc(Nc2ccc(Br)cc2)nc(N)c1[N+](=O)[O-] returned Mcl1-Bid inh -17.9, Mcl-1 Bim block -6.0, p47phox inh -24.2, Mcl1-Noxa inh 13.7, eIF4E-4G inh 2.3 and 14-3-3 Bad PPI -3.2.
For Cc1ccc2oc(=O)c3cc(C(=O)N4CCN(C)CC4)sc3c2c1 the results were Mcl1-Bid inh -13.9, p47phox inh 0.3, Mcl1-Noxa inh 19.3, eIF4E-4G inh 1.5 and 14-3-3 Bad PPI 3.6.
For Cc1cc(-c2nc3c4c5c(sc4[nH]c(=O)n3n2)CCC5)c(C)o1 the results were Mcl1-Bid inh 73.1*, Mcl-1 Bim block 1.0, p47phox inh -35.5, Mcl1-Noxa inh 101.1*, eIF4E-4G inh 15.4 and 14-3-3 Bad PPI 49.4.
Screening Cc1ccc(S(=O)(=O)c2c(C)cc(C)nc2Cl)c(C)c1 returned Mcl1-Bid inh -4.3, Mcl-1 Bim block -5.0, p47phox inh -4.2, Mcl1-Noxa inh 0.4, eIF4E-4G inh 0.6 and 14-3-3 Bad PPI 5.3.
Screening COc1cc(C(=O)Nc2ccc3c(c2)C(=O)c2ccccc2C3=O)cc(OC)c1OC returned Mcl1-Bid inh 76.5*, Mcl-1 Bim block -2.0, p47phox inh 5.1, Mcl1-Noxa inh 85.1*, eIF4E-4G inh 10.8 and 14-3-3 Bad PPI 61.8.
Screening CCN(CC)S(=O)(=O)c1ccc(N2CCOCC2)c(NC(=O)c2ccc(NC(C)=O)cc2)c1 returned Mcl1-Bid inh -82.3, p47phox inh -13.6, Mcl1-Noxa inh 17.0, eIF4E-4G inh -3.2 and 14-3-3 Bad PPI -0.1.
O=C(N/N=C/c1ccc(Cl)cc1)C1CC12CCC2 (stereo not given) was read as Mcl1-Bid inh -9.2, Mcl-1 Bim block -3.0, p47phox inh -0.2, Mcl1-Noxa inh 16.0, eIF4E-4G inh -2.1 and 14-3-3 Bad PPI -7.6.
Cc1ccc(NC2c3ncccc3C(=O)N2Cc2ccc(F)cc2)cc1 (stereo not given) was read as Mcl1-Bid inh 50.5*, Mcl-1 Bim block -4.0, p47phox inh -8.6, Mcl1-Noxa inh 31.8, eIF4E-4G inh 6.9 and 14-3-3 Bad PPI 57.1.

Source: PubChem
